Several values for one entry are separate records, joined by “and”; a condition that tells them apart may be missing. Equal entries are not always repeated. In all, about 5,500 compounds went through this assay and about 2,000 (36%) were called active. Not shown: some 18% with an inconclusive outcome. Rule as the data show it: active = normalized growth mostly below about 0.91 (no sharp cut-off); inconclusive = no clear call, values can overlap the other calls; inactive = mostly above about 0.92. The list shows a part of the results.
Test: chemical genetic growth profiling, strain panel (AID 1159580);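 also: tested at 20 µM; growth read once vehicle control cultures reached saturation at 30 °C; 1 = growth at the plate median or of vehicle wells; lower values mean less growth of the strain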
Details: S. cerevisiae deletion strains, growth OD

Measured: normalized growth

NCC(O)CC(=O)O (centres undefined)
inactive: locus YAL021C, strain ccr4, hits give low values 1.01 | locus YAL026C, strain drs2, hits give low values 0.967 | locus YAL030W, strain snc1, hits give low values 0.98 | locus YBL061C, strain skt5, hits give low values 0.986 | locus YBR009C, strain hhf1, hits give low values 0.962 | locus YBR021W, strain FUR4, hits give low values 0.999 | locus YBR023C, strain chs3, hits give low values 0.994 | locus YBR171W, strain sec66, hits give low values 0.989 | locus YBR229C, strain ROT2, hits give low values 1.01 | locus YBR231C, strain swc5, hits give low values 0.995 | locus YBR279W, strain paf1, hits give low values 0.991 | locus YCL011C, strain gbp2, hits give low values 0.966 | locus YCL016C, strain dcc1, hits give low values 0.994 | locus YCL029C, strain bik1, hits give low values 0.992 | locus YCL061C, strain MRC1, hits give low values 0.995 | locus YCL069W, strain vba3, hits give low values 0.984 | locus YCR088W, strain abp1, hits give low values 0.977 | locus YDL005C, strain med2, hits give low values 0.969 | locus YDL035C, strain GPR1, hits give low values 1.01 | locus YDL040C, strain nat1, hits give low values 0.991 | locus YDL074C, strain BRE1, hits give low values 1.01 | locus YDL101C, strain DUN1, hits give low values 1.01 | locus YDL134C, strain PPH21, hits give low values 1.01 | locus YDL185W, strain tfp1, hits give low values 0.994 | locus YDL192W, strain arf1, hits give low values 0.997 | locus YDR001C, strain nth1, hits give low values 0.977 | locus YDR069C, strain doa4, hits give low values 1.04 | locus YDR101C, strain arx1, hits give low values 1.02 | locus YDR137W, strain rgp1, hits give low values 0.988 | locus YDR159W, strain sac3, hits give low values 0.968 | locus YDR162C, strain NBP2, hits give low values 1.02 | locus YDR195W, strain ref2 0.951 | locus YDR297W, strain sur2, hits give low values 0.986 | locus YDR318W, strain mcm21, hits give low values 1.01 | locus YDR334W, strain swr1, hits give low values 0.975 | locus YDR335W, strain msn5, hits give low values 0.988 | locus YDR388W, hits give low values 0.999 | locus YDR392W, strain spt3, hits give low values 0.892 | locus YDR502C, strain sam2, hits give low values 0.991 | locus YEL003W, strain gim4, hits give low values 0.964 | locus YEL037C, strain rad23, hits give low values 0.977 | locus YEL061C, strain CIN8 (second series), hits give low values 0.966 | locus YEL061C, strain CIN8, hits give low values 1.01 | locus YER015W, strain faa2, hits give low values 0.986 | locus YER016W, strain bim1, hits give low values 0.983 | locus YER110C, hits give low values 1 | locus YER111C, strain swi4, hits give low values 0.974 | locus YER155C, strain BEM2 (second series), hits give low values 0.997 | locus YER155C, strain BEM2, hits give low values 1.01 | locus YER167W, strain BCK2, hits give low values 1.01 | locus YFR010W, strain ubp6, hits give low values 0.973 | locus YGL078C, strain dbp3, hits give low values 0.994 | locus YGL086W, strain mad1, hits give low values 1 | locus YGL167C, strain pmr1, hits give low values 0.957 | locus YGL173C, strain kem1, hits give low values 0.984 | locus YGL227W, strain vid30, hits give low values 0.955 | locus YGL240W, strain doc1, hits give low values 0.989 | locus YGL248W, strain PDE1, hits give low values 1.01 | locus YGL253W, strain hxk2, hits give low values 0.989 | locus YGR078C, strain PAC10, hits give low values 1.01 | locus YGR135W, strain pre9, hits give low values 1 | locus YGR252W, strain gcn5, hits give low values 0.982 | locus YHR013C, strain ard1, hits give low values 0.964 | locus YHR027C, strain rpn1, hits give low values 0.997 | locus YHR030C, strain SLT2, hits give low values 1.01 | locus YHR079C, strain IRE1 (second series), hits give low values 1 | locus YHR079C, strain IRE1, hits give low values 1.03 | locus YHR094C, strain hxt1, hits give low values 0.988 | locus YHR129C, strain ARP1, hits give low values 1.01 | locus YHR142W, strain chs7, hits give low values 1.02 | locus YHR200W, strain rpn10, hits give low values 0.999 | locus YIL066C, strain RNR3, hits give low values 1.02 | locus YIL073C, strain SPO22, hits give low values 1.03 | locus YIL125W, strain kgd1, hits give low values 1.01 | locus YIR030C, strain dcg1, hits give low values 1 | locus YJL092W, strain hpr5, hits give low values 0.99 | locus YJL095W, strain BCK1 (second series), hits give low values 1.01 | locus YJL095W, strain BCK1, hits give low values 1.01 and 1.02 | locus YJL115W, strain asf1, hits give low values 0.981 | locus YJL129C, strain trk1, hits give low values 0.991 | locus YJL134W, strain LCB3, hits give low values 1.01 | locus YJL154C, strain vps35, hits give low values 0.981 | locus YJL164C, strain tpk1, hits give low values 1.06 | locus YJL166W, strain qcr8, hits give low values 1.02 | locus YJL168C, strain set2, hits give low values 0.997 | locus YJL187C, strain SWE1 (second series), hits give low values 1.02 | locus YJL187C, strain SWE1, hits give low values 0.994 | locus YJR043C, strain POL32, hits give low values 1.02 | locus YJR066W, strain TOR1, hits give low values 0.924

— PubChem BioAssay AID1159580 (chemical genetic matrix, 2015)
